The target in experiment [1] is Thyrotropin receptor (Homo sapiens) (UniProt P16473). Briefly: qHTS assay to identify small molecule antagonists of the thyroid stimulating hormone receptor (TSHR) signaling pathway (AID 1259385; calls by dose curve; note: nearly all actives have a fitted effect of over 20% in size). A digest of the protocol: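 TSHR-HEK293 cells (800/well) plated 18 h, then compounds with Ro20-1724 and TSH at 1.5 ng/mL final, 30 min at room temperature. cAMP quantified by HTRF (cAMP-d2/anti-cAMP-cryptate, 1 h); 15 concentrations in triplicate.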
Sequence of Thyrotropin receptor (Homo sapiens) (P16473 whole entry, looked up): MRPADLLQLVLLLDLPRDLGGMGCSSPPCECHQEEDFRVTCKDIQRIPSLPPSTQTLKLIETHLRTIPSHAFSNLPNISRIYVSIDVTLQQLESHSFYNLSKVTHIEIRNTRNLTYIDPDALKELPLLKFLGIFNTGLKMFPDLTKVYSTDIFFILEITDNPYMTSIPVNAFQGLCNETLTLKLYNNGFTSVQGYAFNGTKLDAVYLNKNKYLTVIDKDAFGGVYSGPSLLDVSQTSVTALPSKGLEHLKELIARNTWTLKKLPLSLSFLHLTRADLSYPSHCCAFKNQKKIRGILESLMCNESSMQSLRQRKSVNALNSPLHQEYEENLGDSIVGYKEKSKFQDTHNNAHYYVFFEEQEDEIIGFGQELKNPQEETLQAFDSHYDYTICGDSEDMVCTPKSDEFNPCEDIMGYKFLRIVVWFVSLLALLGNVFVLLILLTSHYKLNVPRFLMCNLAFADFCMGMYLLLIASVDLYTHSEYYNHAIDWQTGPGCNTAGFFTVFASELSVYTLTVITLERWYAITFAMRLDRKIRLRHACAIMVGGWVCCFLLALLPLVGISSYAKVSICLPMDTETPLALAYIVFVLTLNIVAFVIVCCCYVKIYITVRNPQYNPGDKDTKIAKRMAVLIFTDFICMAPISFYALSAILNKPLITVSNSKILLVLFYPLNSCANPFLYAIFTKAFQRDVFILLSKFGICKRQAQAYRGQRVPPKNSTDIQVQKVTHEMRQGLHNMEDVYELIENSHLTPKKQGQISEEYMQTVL
A general note: qHTS replaces the single test concentration by a dilution series.

A short description of experiment [2]: qHTS assay to identify small molecule agonists of the estrogen receptor alpha (ER-alpha) signaling pathway in the presence of an antagonist - cell viability counter screen (AID 1259386).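 Note: series mostly up to about 92 µM; cells exposed to compounds for 22 h at 37 °C before the viability read; nearly all actives have a fitted effect of over 30% in size.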 The method in brief:
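ICI-182,780 at 10.0nM final accompanies the compound titration (15 concentrations, 22hr, 37C) on VM7Luc4E2 cells. The CellTiter-Fluor fluorescence readout runs in the same wells as the luciferase assay.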

The target in experiment [3] is Progesterone receptor (Homo sapiens) (UniProt P06401). Nature of the experiment: qHTS assay to identify small molecule agonists of the progesterone receptor (PR) signaling pathway (AID 1346784; calls by dose curve; note: nearly all actives have a fitted effect of over 30% in size). The method in brief: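 Beta-lactamase reporter read-out: after 16 hr compound treatment at 37C and a further 2 hr at room temperature with LiveBLAzer B/G FRET substrate, fluorescence was measured in PR-UAS-bla HEK 293T cells grown in 2% charcoal-stripped serum.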
Sequence of Progesterone receptor (Homo sapiens) (P06401 whole entry, looked up): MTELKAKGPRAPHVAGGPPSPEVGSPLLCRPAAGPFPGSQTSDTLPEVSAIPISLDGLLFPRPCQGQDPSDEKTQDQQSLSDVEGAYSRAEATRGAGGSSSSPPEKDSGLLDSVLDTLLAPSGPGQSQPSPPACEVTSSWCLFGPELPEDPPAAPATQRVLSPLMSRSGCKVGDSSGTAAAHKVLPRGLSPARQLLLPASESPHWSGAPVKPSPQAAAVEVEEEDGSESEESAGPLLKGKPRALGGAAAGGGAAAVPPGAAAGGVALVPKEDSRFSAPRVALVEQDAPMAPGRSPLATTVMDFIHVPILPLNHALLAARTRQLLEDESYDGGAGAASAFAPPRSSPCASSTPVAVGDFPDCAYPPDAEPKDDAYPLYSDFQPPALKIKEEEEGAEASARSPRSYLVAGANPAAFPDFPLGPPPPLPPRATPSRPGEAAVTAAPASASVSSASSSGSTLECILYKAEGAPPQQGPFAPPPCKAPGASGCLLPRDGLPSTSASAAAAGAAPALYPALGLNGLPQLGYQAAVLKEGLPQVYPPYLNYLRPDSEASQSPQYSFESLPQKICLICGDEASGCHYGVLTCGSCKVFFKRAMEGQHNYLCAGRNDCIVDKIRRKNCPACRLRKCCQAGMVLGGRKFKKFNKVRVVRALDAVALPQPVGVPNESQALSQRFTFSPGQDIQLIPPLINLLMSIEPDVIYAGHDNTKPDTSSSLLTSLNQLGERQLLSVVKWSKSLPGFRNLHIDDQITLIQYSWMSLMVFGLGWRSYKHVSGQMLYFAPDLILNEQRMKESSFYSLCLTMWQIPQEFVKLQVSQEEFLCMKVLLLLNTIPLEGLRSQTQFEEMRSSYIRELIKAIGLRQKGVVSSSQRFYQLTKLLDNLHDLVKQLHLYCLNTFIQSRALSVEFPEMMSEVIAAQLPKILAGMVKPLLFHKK

The target is the same in experiment [4]. Nature of the experiment: qHTS assay to identify small molecule antagonists of the progesterone receptor (PR) signaling pathway (AID 1346795; active = well fitted inhibition curve with a large enough effect in the signal ratio in the repeat runs, not every such curve was filed as active; the % refers to the signal ratio). A digest of the protocol:
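Read-out is fluorescence from the LiveBLAzer B/G FRET substrate, cleaved by a UAS-controlled beta-lactamase in PR-UAS-bla HEK293T cells after 16 hr exposure to compound plus 1 nM promegestone (final), followed by 2 hr at room temperature.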

Experiment [5] can be described thus: qHTS assay to identify small molecule antagonists of the progesterone receptor (PR) signaling pathway - cell viability counter screen (AID 1346798). Note: series mostly up to about 92 µM; nearly all actives have a fitted effect of over 50% in size. A digest of the protocol: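 HEK293T PR-UAS-bla, 2% charcoal-stripped FBS; 4 hr pre-plate; cpd + R5020, 16 h 37C; LiveBLAzer read first; then CellTiter-Glo 30 min RT, luminescence.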
The nature of experiment [6]: qHTS assay to identify small molecule antagonists of the TGF-beta/Smad signaling pathway - cell viability counter screen (AID 1346824). Note: nearly all actives have a fitted effect of over 50% in size. The method in brief: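 SBE-bla HEK 293T cells, incubated overnight, then compound plus 0.25 ng/mL TGF-beta1 (stock added) for 5 hr at 37 C. Viability was read in the same wells by CellTiter-Glo luminescence after 30 min at room temperature.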

A short description of experiment [7]: qHTS assay to identify small molecule agonists of the TGF-beta/Smad signaling pathway - cell viability counter screen (AID 1346829). Note: top concentration of the series differs between compounds; nearly all actives have a fitted effect of over 45% in size. A digest of the protocol:
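Here the cytotoxicity of library compounds is measured in SBE-bla HEK 293T cells treated for 5 hr, using CellTiter-Glo added to wells already read for the beta-lactamase reporter.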

Experiment [8] is described as follows: qHTS assay to identify small molecule agonists of the TGF-beta/Smad signaling pathway (AID 1346859; active = well fitted activation curve with a large enough effect in the signal ratio in the repeat runs, not every such curve was filed as active; the % refers to the signal ratio; note: series mostly up to about 77 µM). The method in brief:
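SBE-bla HEK 293T, 4,000 cells/well, plated o/n; cpd in DMSO, 5 hr, 37 C/5% CO2; B/G FRET substrate 2 hr RT; ex 405, em 460/530 nm.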

Experiment [9] addresses Thyrotropin-releasing hormone receptor (Homo sapiens) (UniProt P34981). Briefly: qHTS assay to identify small molecule antagonists of the thyrotropin-releasing hormone receptor (TRHR) signaling pathway (AID 1346877; active = well fitted inhibition curve with a large enough effect in the repeat runs, not every such curve was filed as active; note: series mostly up to about 51 µM). A digest of the protocol: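 Screening used HEK293 cells engineered with TRHR, with a brief 5 min room-temperature compound exposure preceding addition of TRH to 1 nM. The read-out was kinetic calcium-dye fluorescence, concentration-response from 15 doses in triplicate.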

Experiment [10] has the same target. Briefly: qHTS assay to identify small molecule agonists of the thyrotropin-releasing hormone receptor (TRHR) signaling pathway (AID 1346891; calls by dose curve; note: series mostly up to about 58 µM). The method in brief: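 Intracellular calcium rise, read as fluorescence every second for 3 min, served as the agonist signal in dye-loaded HEK293 cells expressing TRHR; each compound ran at 15 concentrations in triplicate.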

Experiment [11] in a line: Human pregnane X receptor (PXR) small molecule agonists, qHTS cell viability counter screen (AID 1346977). Note: nearly all actives have a fitted effect of over 50% in size. The method in brief: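 PXR-Luc HepG2, 2,000 cells/well, 5% charcoal-stripped FBS; 5hr settle; cpd 24hr, 37C/5% CO2; CellTiter-Fluor at 23hr, read 1hr later (fluorescence).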
Experiment [12] in a line: Caspase-3/7 induction in HepG2 cells by small molecules, qHTS assay (AID 1346978). Note: nearly all actives have a fitted effect of over 15% in size. The method in brief:
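Wild-type HepG2 cells, 2,000/well, settled 5 hr at 37 C and 5% CO2, then compound-treated for 17 hr; caspase-3/7 activity read by luminescent Caspase-Glo 3/7 after 30 min at room temperature.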

A short description of experiment [13]: Caspase-3/7 induction in CHO-K1 cells by small molecules, qHTS cell viability counter screen (AID 1346979). Note: nearly all actives have a fitted effect of over 35% in size. A digest of the protocol:
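Cells (CHO-K1, wild type) are plated at 1,500 per well and incubated 5hr. Test compounds in DMSO are then pinned in, followed by 16hr at 37C and 5% CO2. Viability is read by CellTiter-Fluor fluorescence after 1hr.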

Experiment [14] in a line: Caspase-3/7 induction in CHO-K1 cells by small molecules, qHTS assay (AID 1346980). Note: nearly all actives have a fitted effect of over 15% in size. The method in brief:
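Wild-type CHO-K1 cells exposed to compounds for 17hr at 37 C, 5% CO2. Caspase-3/7 activity then measured by Caspase-Glo 3/7 luminescence after 30min at room temperature.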

The target of experiment [15] is Nuclear receptor subfamily 1 group I member 2 (Homo sapiens) (UniProt O75469). Briefly: Human pregnane X receptor (PXR) small molecule agonists, qHTS assay (AID 1346982). Note: nearly all actives have a fitted effect of over 35% in size. Note: potency is the fitted concentration of half-maximal effect. A digest of the protocol:
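We seeded PXR-Luc HepG2 cells in assay medium containing 5% charcoal-stripped FBS, added compounds 5 hr later, incubated 24 hr, and read luminescence with ONE-Glo reagent.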

The target of experiment [16] is Nuclear receptor subfamily 1 group I member 2 (Rattus norvegicus) (UniProt Q9R1A7). Briefly: Rat pregnane X receptor (rPXR) activation by small molecules, qHTS assay (AID 1346983). Note: nearly all actives have a fitted effect of over 20% in size. As to conditions: rPXR luciferase reporter cells, One-Glo luminescence, 24 h; hits give high values. A digest of the protocol:
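Cell-based rPXR activation assay: rPXR cells, 2,000 per well, rested 5hr at 37 C, then exposed to compounds in DMSO for 24 hr at 37 C. Luciferase activity read by One-Glo luminescence after 30 min at room temperature.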

For experiment [17], the target named is Nuclear receptor subfamily 1 group I member 2 (Homo sapiens) (UniProt O75469). Briefly: CYP3A4 induction through human pregnane X receptor (PXR) by small molecules, qHTS assay (AID 1346984). Note: nearly all actives have a fitted effect of over 40% in size. The method in brief:
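qHTS, concentration-response format: HepG2 DPX-2 line, PXR/CYP3A4-luc. Exposure 24 h, 37C. Substrate Luciferin-IPA 3uM final, 3 h. Detection One-Glo, 30 min RT.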

Experiment [18] has the same target. Briefly: Human pregnane X receptor (PXR) activation by small molecules, qHTS assay (AID 1346985). Note: nearly all actives have a fitted effect of over 40% in size. The method in brief:
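DPX-2 cells (HepG2 co-transfected with a PXR response element and a CYP3A4-promoter luciferase construct) were seeded at 2,000 per well, rested 5 hr at 37C, then exposed to DMSO-dissolved compounds for 24 hr. Activation was read as luciferase luminescence.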

The nature of experiment [19]: qHTS assay to identify small molecule agonists of the progesterone receptor (PR) signaling pathway - cell viability counter screen (AID 1346799; calls by dose curve; note: nearly all actives have a fitted effect of over 45% in size). A digest of the protocol:
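Luminescence from CellTiter-Glo, added after the beta-lactamase FRET read in the same wells, gave cytotoxicity in PR-UAS-bla HEK293T cells treated with compounds for 16 hr at 37C.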

The nature of experiment [20]: Caspase-3/7 induction in HepG2 cells by small molecules, qHTS cell viability counter screen (AID 1346981). Note: series mostly up to about 92 µM; nearly all actives have a fitted effect of over 30% in size. A digest of the protocol:
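Multiplexed with the caspase-3/7 assay: HepG2 cells, 16 hr compound treatment, CellTiter-Fluor viability detection by fluorescence.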

The structures appear in SMILES notation. Unmarked numbers belong to inactive results. Results filed as inconclusive are left out. Activity calls are given as the source filed them. Unless noted, calls come from the whole dose curve; as a rule, active = well fitted curve in the direction sought with a large enough effect in the repeat runs; inconclusive = weak or mixed curves; inactive = no such curve, though single readings can be large; an effect the other way counts as inactive or inconclusive.
% is set by controls: 0 for no effect and ±100 for the full control effect.

Sequence of Nuclear receptor subfamily 1 group I member 2 (Rattus norvegicus) (Q9R1A7 whole entry, looked up): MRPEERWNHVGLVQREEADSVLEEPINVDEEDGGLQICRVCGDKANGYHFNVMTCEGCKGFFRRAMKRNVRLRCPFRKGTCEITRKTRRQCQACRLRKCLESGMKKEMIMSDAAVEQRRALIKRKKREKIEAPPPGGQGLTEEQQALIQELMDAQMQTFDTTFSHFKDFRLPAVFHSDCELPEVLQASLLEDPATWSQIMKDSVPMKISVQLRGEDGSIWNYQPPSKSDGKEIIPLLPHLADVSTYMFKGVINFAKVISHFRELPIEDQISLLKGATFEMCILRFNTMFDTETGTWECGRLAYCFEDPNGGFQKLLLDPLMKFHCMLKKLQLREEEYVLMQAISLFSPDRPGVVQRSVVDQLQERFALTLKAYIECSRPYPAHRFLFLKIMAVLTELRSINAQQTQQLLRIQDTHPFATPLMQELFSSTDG
Sequence of Nuclear receptor subfamily 1 group I member 2 (Homo sapiens) (O75469 whole entry, looked up): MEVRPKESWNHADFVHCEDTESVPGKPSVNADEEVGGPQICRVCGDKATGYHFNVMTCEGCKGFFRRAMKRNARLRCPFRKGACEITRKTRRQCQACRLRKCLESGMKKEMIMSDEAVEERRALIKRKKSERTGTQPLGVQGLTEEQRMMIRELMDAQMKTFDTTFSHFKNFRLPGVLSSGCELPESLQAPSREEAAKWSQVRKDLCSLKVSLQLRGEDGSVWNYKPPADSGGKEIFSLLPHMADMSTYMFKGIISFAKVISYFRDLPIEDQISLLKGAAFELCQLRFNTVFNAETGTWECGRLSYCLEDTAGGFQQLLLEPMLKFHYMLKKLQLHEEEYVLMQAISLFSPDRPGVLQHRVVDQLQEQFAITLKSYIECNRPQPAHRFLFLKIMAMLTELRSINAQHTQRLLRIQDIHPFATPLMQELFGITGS
Sequence of Thyrotropin-releasing hormone receptor (Homo sapiens) (P34981 whole entry, looked up): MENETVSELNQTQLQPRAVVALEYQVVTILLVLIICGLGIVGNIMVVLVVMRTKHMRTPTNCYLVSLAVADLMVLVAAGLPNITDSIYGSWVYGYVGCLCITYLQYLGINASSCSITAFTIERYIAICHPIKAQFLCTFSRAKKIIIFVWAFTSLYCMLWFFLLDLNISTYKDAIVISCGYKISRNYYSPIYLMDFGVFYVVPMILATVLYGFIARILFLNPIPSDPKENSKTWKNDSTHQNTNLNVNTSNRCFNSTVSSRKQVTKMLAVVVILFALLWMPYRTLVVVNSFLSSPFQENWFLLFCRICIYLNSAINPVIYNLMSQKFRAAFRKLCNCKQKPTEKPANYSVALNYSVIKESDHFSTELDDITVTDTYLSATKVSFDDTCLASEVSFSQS

In the case of `CC(=O)NCCCCCC(=O)O`, the result in [1], in [6], in experiment [7], in [8], in experiment [9] and in experiment [10] was inactive. Besides, the molecule was classed as inactive in [14]. Also, the Potency result in experiment [2], in experiment [3], in experiment [4], in experiment [5], in experiment [11] and in experiment [12] was “inactive” throughout. In addition, the Potency entry in experiment [13], in experiment [15], in experiment [17] and in [18] was “inactive” throughout. In addition, the max activation in experiment [16] is 0.55%.
With `CN(CCOc1ccc(NS(C)(=O)=O)cc1)CCc1ccc(NS(C)(=O)=O)cc1`, the result in experiment [1], in [7], in experiment [8] and in [14] was inactive. In addition, the Potency result in experiment [2], in experiment [3], in experiment [4], in [5], in [19] and in experiment [11] was “inactive” in each case. For the same molecule, the Potency result in experiment [12], in experiment [13], in experiment [20] and in experiment [17] was “inactive” throughout. Besides, the max activation in experiment [16] is -6.17%.
As for `CC(=O)Nc1cccc(C)c1`, the molecule was called inactive in experiment [1], in experiment [6], in experiment [7], in experiment [8] and in [14]. The Potency entry in [2], in experiment [3], in experiment [4], in [5], in experiment [19] and in experiment [11] was “inactive” throughout. Also, the Potency result in experiment [12], in experiment [13], in experiment [20] and in [15] was “inactive” each time.
Take `NS(=O)(=O)c1ccc(NC(=O)CCC(=O)O)cc1`: the call in [1], in experiment [6], in experiment [7], in experiment [8] and in experiment [14] was inactive. For the same molecule, the Potency entry in experiment [2], in experiment [3], in experiment [4], in experiment [5], in experiment [19] and in experiment [11] was “inactive” in each case. The Potency result in experiment [12], in experiment [13], in experiment [20], in experiment [15], in experiment [17] and in experiment [18] was “inactive” in each case. Further, the max activation in [16] was -2.26%.
Take `C[C@H](CCC(=O)O)[C@H]1CC[C@H]2[C@@H]3C(=O)C[C@@H]4CC(=O)CC[C@]4(C)[C@H]3CC(=O)[C@]12C`: the result in experiment [1], in experiment [6], in [7], in [8], in experiment [9] and in experiment [10] was inactive. Further, the molecule was called inactive in experiment [14]. In addition, the Potency result in experiment [2], in [3], in [4], in experiment [5], in experiment [11] and in experiment [12] was “inactive” each time. The Potency result in experiment [13], in [20], in [15], in experiment [17] and in experiment [18] was “inactive” each time. In addition, the max activation in [16] is -0.558%.
Take `CC(=O)/C=C/C1C(C)=CCC(C)C1(C)C` (stereo not given): the outcome in experiment [1], in experiment [6], in experiment [7], in experiment [8] and in [14] was inactive. Also, the Potency entry in [2], in [3], in experiment [4], in experiment [5], in experiment [19] and in [11] was “inactive” in each case. In addition, the Potency result in experiment [12], in experiment [13] and in [20] was “inactive” each time. In addition, the Potency in experiment [15] is 19.3 µM (active).

The values above are taken from PubChem BioAssay (Tox21).
